Bioassay records: PubChem, National Center for Advancing Translational Sciences (NCATS)
Pol iota inh: blocks human DNA polymerase iota activity; Potency, µM (titrated, usually from 115 µM), most hits filed as inhibitors; Pol iota fluorescent replication assay, 10 min; Q9UNA4; 390,000 tested, 1% active
Target sequence (Q9UNA4 whole entry, looked up): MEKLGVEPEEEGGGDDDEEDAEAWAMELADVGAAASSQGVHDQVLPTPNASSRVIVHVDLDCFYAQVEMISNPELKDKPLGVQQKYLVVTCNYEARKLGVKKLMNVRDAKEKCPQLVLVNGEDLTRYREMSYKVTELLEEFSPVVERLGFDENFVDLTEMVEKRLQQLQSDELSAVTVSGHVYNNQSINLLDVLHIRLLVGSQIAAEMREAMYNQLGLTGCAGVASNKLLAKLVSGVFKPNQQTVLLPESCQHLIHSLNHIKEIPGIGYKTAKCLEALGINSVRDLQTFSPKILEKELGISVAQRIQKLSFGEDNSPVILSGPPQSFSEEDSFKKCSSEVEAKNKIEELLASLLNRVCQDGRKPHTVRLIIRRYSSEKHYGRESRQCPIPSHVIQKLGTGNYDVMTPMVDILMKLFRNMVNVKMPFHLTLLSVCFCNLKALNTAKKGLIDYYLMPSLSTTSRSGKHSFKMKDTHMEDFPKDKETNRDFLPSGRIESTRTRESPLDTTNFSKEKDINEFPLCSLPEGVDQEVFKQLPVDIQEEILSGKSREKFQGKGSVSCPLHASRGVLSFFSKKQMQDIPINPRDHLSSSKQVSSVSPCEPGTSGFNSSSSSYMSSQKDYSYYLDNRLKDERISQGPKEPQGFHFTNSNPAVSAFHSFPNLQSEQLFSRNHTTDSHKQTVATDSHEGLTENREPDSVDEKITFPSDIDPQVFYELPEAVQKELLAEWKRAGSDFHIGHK
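Fluorescent replication assay read twice, at 0 min and 10 min after adding 50 nM (final) substrate. Enzyme (10 nM) and compounds were first incubated 15 min at room temperature; enzyme-free buffer wells were negative controls.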
FEN1 inhibitor: blocks human flap endonuclease 1; P39748; Recombinant FEN1 flap cleavage, fluorescence, 15 min; Potency, µM (highest dose often 114 µM), usual class: inhibitors; 390,000 tested, 0.35% active; note: nearly all actives have a fitted effect of over 65% in size
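FEN1 at 10 nM preincubated with compounds 15 min at room temperature, then flap DNA substrate added at 50 nM final. Signal read at 0 and 15 min; concentration-response fitted with four-parameter Hill equation.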
POLH inh: DNA polymerase eta (human) inhibition; recombinant Pol eta, fluorescent DNA replication assay; 390,000 tested, 1.2% active; Q9Y253; Potency, µM (doses to about 114 µM), usual class: inhibitors
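Pol eta at 10 nM preincubated with compounds 15 min at room temperature; reaction started with fluorescent substrate (50 nM final) and read kinetically at 0 and 10 min.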
POLK inh: DNA polymerase kappa (human) inhibition. purified Pol kappa, fluorescent DNA synthesis assay, 10 min. Potency, µM (top dose mostly 107 µM), actives largely listed as inhibitors. 400,000 tested, 0.53% active. AID 588579
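Here, compound and 10 nM enzyme are combined for 15 min at room temperature; adding 50 nM substrate (final) starts DNA synthesis, tracked by fluorescence at 0 and 10 min against buffer-only wells.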
WRN inhibitor: inhibitors of human WRN helicase; WRN helicase unwinding, fluorescent forked duplex, kinetic; Potency, µM (titrated, usually from 114 µM), actives largely listed as inhibitors; 360,000 tested, 0.46% active; note: nearly all actives have a fitted effect of over 55% in size
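WRN at 20 nM final was preincubated with compound for 15 min at room temperature; reaction started with 100 nM forked duplex oligonucleotide carrying fluorophore and quencher plus 2 mM ATP (final). Unwinding followed kinetically by red fluorescence (ex 525/em 598 nm).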
POLB inh: blocks human DNA polymerase beta activity; P06746; Pol beta primer extension/strand displacement, fluorescence kinetic; Potency, µM (titrated, usually from 114 µM), most hits filed as inhibitors; 340,000 tested, 1.3% active
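Pol beta (10 nM) was preincubated with compound for 15 min at room temperature. The reaction was then started with 50 nM substrate and read immediately and after a further 10 min at room temperature.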
Large screens that a line does not name were inactive; ! = repeats disagree. Rows were chosen to be rich in hits. Some 2.4% of all compounds tested hit in one or more screens of this group. Calls come from the whole dose curve; as a rule, active = well fitted curve in the direction sought with a large enough effect; inconclusive = small, poorly fitted or top-dose-only effect, or another doubt; inactive = no such curve, though single readings can be large; an effect the other way counts as inactive or inconclusive.

O=C(c1cccc2ccccc12)C1CCCN(Cc2ccon2)C1 (centres undefined)	none
O=c1c(-c2ccccc2)c(O)c2ccccc2n1-c1ccccc1	none
O=c1[nH]/c(=C\c2ccc(N(CCCl)CCCl)cc2)c(=O)[nH]/c1=C\c1ccc(N(CCCl)CCCl)cc1	none (no result: POLH inh, WRN inhibitor, POLB inh)
O=c1[nH]c(O)c(C=Nc2ccc(Cl)cc2Cl)c(=O)[nH]1	POLB inh inconclusive
C[C@@H]1O[C@@H](Oc2c(-c3ccc(O)c(O)c3)oc3cc(O)cc(O)c3c2=O)[C@H](O)[C@H](O)[C@H]1O	Pol iota inh 35.5µM, FEN1 inhibitor inconclusive, POLH inh inconclusive, POLK inh 44.7µM (no result: POLB inh)
CCn1c(=O)oc2cc(NC(=O)CCl)ccc21	none
O=c1ccc2cc(O[C@@H]3O[C@H](CO)[C@@H](O)[C@H](O)[C@H]3O)c(O)cc2o1	none (no result: POLB inh)
C=CCN1C(=O)/C(=C/c2ccc(N3CCOCC3)o2)C(=O)NC1=S	Pol iota inh inconclusive, POLB inh inconclusive
CC(C)n1c(O)c(C2c3cc(Cl)ccc3Oc3[nH]c(=O)n(C(C)C)c(=O)c32)c(=O)[nH]c1=O (centres undefined)	Pol iota inh 15.8µM, POLH inh inconclusive, WRN inhibitor 35.5µM
CC(C)CC(=O)Nc1ccc(C(=O)Cn2c(=O)oc3ccccc32)cc1	Pol iota inh inconclusive, POLB inh 20µM
COc1ccc(CN2C(=O)NC(=O)/C(=C\c3cc(OC)c(OC)c(OC)c3)C2=O)cc1	Pol iota inh inconclusive, WRN inhibitor 50.1µM
CN(C)c1ccc(/C=C/C=C/c2sc3ccccc3[n+]2C)cc1	Pol iota inh inconclusive, FEN1 inhibitor inconclusive, WRN inhibitor inconclusive, POLB inh inconclusive
O=c1c2ccccc2nc(/C=C/c2ccc(O)cc2)n1-c1cccc(O)c1	Pol iota inh 25.1µM, FEN1 inhibitor inconclusive, POLH inh 56.2µM, POLK inh inconclusive, WRN inhibitor inconclusive, POLB inh 3.98µM
O=C1NC(=S)SC1=Cc1ccc(N(CCCl)CCCl)cc1	Pol iota inh 16µM, FEN1 inhibitor inconclusive, POLH inh 79µM, POLK inh inconclusive (no result: POLB inh)
CC(C)C[C@H]1C(=O)N2CCCC2[C@]2(O)O[C@](NC(=O)[C@@H]3C=C4c5cccc6[nH]c(Br)c(c56)C[C@H]4N(C)C3)(C(C)C)C(=O)N12 (some centres undefined)	none (no result: FEN1 inhibitor, WRN inhibitor)
C=C[C@@H]1CN2CC[C@H]1C[C@H]2[C@H](O)c1ccnc2ccccc12	none (no result: Pol iota inh, FEN1 inhibitor, POLH inh, WRN inhibitor, POLB inh)
COc1cccc(-n2c(/C=C/c3ccc(O)c(O)c3)nc3ccccc3c2=O)c1	Pol iota inh 22.4µM, FEN1 inhibitor inconclusive, POLH inh 28.2µM, POLB inh 8.91µM
CC12C=CC(=O)C=C1CCC1C2=CCC2(C)C1CC[C@@H]2C(=O)CN1CCN(c2cc(N3CCCC3)nc(N3CCCC3)n2)CC1 (some centres undefined)	none (no result: Pol iota inh, FEN1 inhibitor, POLH inh, WRN inhibitor, POLB inh)
O=C(NCc1ccc2c(c1)CCN2C(=O)c1ccccc1)Nc1cccc(C(F)(F)F)c1	POLH inh inconclusive (no result: WRN inhibitor)
CC(=O)Nc1ccc(Cc2nc3ccccc3[nH]2)cc1	none
O=C(Nc1cc(C(F)(F)F)cc(C(F)(F)F)c1)c1cc(Cl)ccc1O	POLK inh 29.9µM! (no result: Pol iota inh, FEN1 inhibitor, POLH inh, WRN inhibitor, POLB inh)
COCCN(C(=O)CCl)c1c(C)cccc1C	none (no result: Pol iota inh, FEN1 inhibitor, POLH inh, WRN inhibitor, POLB inh)
O=C1C=CC(=O)c2c(O)cccc21	POLK inh 2.67µM (no result: Pol iota inh, FEN1 inhibitor, POLH inh, WRN inhibitor, POLB inh)
OC(c1ccc(Cl)cc1)(c1cncnc1)c1ccccc1Cl (centres undefined)	none (no result: Pol iota inh, FEN1 inhibitor, POLH inh, WRN inhibitor, POLB inh)
CC/C(=C\C=C\[C@@H]1C=C[C@@H]2CCC[C@H]2[C@@H]1C(=O)c1ccc[nH]1)[C@@H]1O[C@@H]([C@@H](C)C(=O)O)CC[C@@H]1C	Pol iota inh inconclusive, POLH inh 89µM, POLK inh inconclusive, POLB inh inconclusive
Cc1cccc(N(C)S(=O)(=O)c2cc(-c3cnc(C4CC4)o3)ccc2C)c1	Pol iota inh inconclusive (no result: POLH inh, WRN inhibitor)
Cc1cccc(N2C(=O)CSC23C(=O)N(CC(=O)Nc2cccc(Cl)c2)c2ccccc23)c1 (centres undefined)	Pol iota inh inconclusive (no result: WRN inhibitor)
CN(N=O)c1ccc(O)c(O)c1	Pol iota inh 0.794µM, POLH inh 0.891µM, POLK inh 2.38µM, POLB inh 0.631µM (no result: FEN1 inhibitor, WRN inhibitor)
